Laboratory results reported in PubChem BioAssay (NCI).
About 83,000 compounds went through this panel and 20% of them were active in at least one assay; those are over-represented in the sample as a whole.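 Assay: single dose, 48 h. Readout: percent growth (0 = no net growth; negative = cell death). Active: <10.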 Calls of active or inactive are those of the source.

test system: OVCAR-4 ovarian; test: NCI-60 one-dose screen, 48 h (100 = growth as untreated, 0 = no growth, -100 = all killed); settings: 10 µM unless noted
Method: Growth inhibition of the OVCAR-4 human tumor cell line is measured as a screen for anti-cancer activity. Cells are grown in 96 well plates and exposed to the test compound for 48 hours. Compounds are tested at a single concentration, which is 10^-5 M for most compounds. The reported endpoint is percent growth (GI% or GIPRCNT), where numbers from 0 - 100% represent growth inhibition, and numbers from -100% - 0 represent cell death. For example, a value of 40 represents 60% growth inhibition. A value of 0 means no net growth occurred over the course of the experiment. A value of -40 indicates 40% of cells at the beginning of the experiment died by the end of the experiment. A value of -100 means all cells are dead at the end of the experiment.
NCI-60 Human Tumor Cell Lines Screen was performed using the standard one-dose NCI protocol, which is described in more detail at https://dtp.cancer.gov/discovery_development/nci-60/default.htm.
Compounds with GIPRCNT values below 10 were considered active. Activity score was based on GIPRCNT using the following formula: […]
Score is 0 for GIPRCNT values of 100 or above, 50 for GIPRCNT values of 0, and 100 for GIPRCNT values of -100.

| Structure (SMILES) | growth |
| --- | --- |
| COc1ccc(/C=N\NC(=O)c2cnn(CC(O)c3ccccc3)c2N)cc1OCc1ccc(Cl)cc1 (stereo not given) | 74.1% (inactive) |
| CC(C)(C)c1cc(NC(=O)Nc2ccc(-c3cn4c5c(sc4n3)CCc3c[nH]cc3-5)cc2)no1 | 49% (inactive) |
| Cc1ccc(Nc2nc(SC(C)C)nc(-c3ccccc3)c2C#N)cc1 | 87.3% (inactive) |
| Cc1ccc2c(n1)C(=O)C(Cl)=C(Nc1cccc(C)c1C)C2=O | -97.6% (active) |
| O=C(Nc1cccc(C(F)(F)F)c1)N1CCN(c2cc(-c3cn(-c4ccccc4)nc3-c3cccc(O)c3)ccn2)CC1 | 24.9% (inactive) |
| C=C(C)[C@@H]1CC[C@]2(C(=O)N3CCN(C)CC3)CC[C@]3(C)[C@H](CC[C@@H]4[C@@]5(C)CC[C@H](OP(=O)(OCC)OCC)C(C)(C)[C@@H]5CC[C@]43C)[C@@H]12 | 91.2% (inactive) |
| OCC(Nc1ncnc2ccc(-c3cnc4cnccn34)cc12)c1ccccc1 (stereo not given) | 63.7% (inactive) |
| O=C(N/N=C\c1ccc(F)cc1)c1ccc2nc(-c3ccc(Br)cc3)[nH]c2c1 | 12.5% (inactive) |
| O=C(CSc1nnc(-c2cccs2)n1-c1ccccc1)Nc1ccccc1 | 56.3% (inactive) |
| CCc1cc(OC(=O)N2CCC(N3CCCCC3)CC2)ccc1Nc1cc(-c2ccc(-n3cccn3)cc2)[nH]n1 | 85.3% (inactive) |
| O=C(/C=C/c1ccccc1)c1cccc(O)c1 | 105% (inactive) |
| CN1CCN(c2ccc(Nc3nc(NCCNC(=O)c4ccccc4)c4sccc4n3)cc2)CC1 | 55.4% (inactive) |
| C[C@]12CC[C@H]3[C@@H](CC=C4C[C@@H](O)CC[C@@]43C)[C@@H]1CC[C@@H]2[C@](C)(O)CCc1cccnc1 | 21.9% (inactive) |
| CC1(C)CC[C@]2(C(=O)NCCCCCCN(CCCN)CCCN)CC[C@]3(C)C(=CC[C@@H]4[C@@]5(C)CC[C@H](O)C(C)(C)[C@@H]5CC[C@]43C)[C@@H]2C1 | 109% (inactive) |
| C/C(=N\NC(=O)Nc1ccccc1)c1nnn(-c2ccc([N+](=O)[O-])cc2)c1C | 105% (inactive) |
| CN1CCC[C@]2(C)[C@H]3CC[C@@H]4[C@@H]5[C@H]6OC[C@@]5(CCC6(C)C)CC[C@@]4(C)[C@]3(C)CC[C@H]2C1(C)C | 86.9% (inactive) |
| COCCOc1ccc2ncc(C#Cc3cncc(C(=O)Nc4ccc(CN5CCN(C)CC5)c(C(F)(F)F)c4)c3)n2n1 | 43.2% (inactive) |
| COc1ccc(C2c3[nH]c4ccc(Cl)cc4c3CCN2c2oc(CO)nc2C#N)cc1 (stereo not given) | 69.7% (inactive) |
| CC(C)NC(=O)c1cc(-c2ccc(NC(=O)Nc3ccc(F)c(C(F)(F)F)c3)cc2)nc2cccnc12 | 92.3% (inactive) |
| O=[N+]([O-])c1ccc(NC(=S)NNC(=S)Nc2ccc(F)cc2)cc1 | 95.7% (inactive) |

| Structure (SMILES) | growth |
| --- | --- |
| COc1cc(-c2nc(-c3ccccc3)[nH]c2-c2ccnc(NCCCNS(=O)(=O)c3ccc(C)cc3)n2)ccc1F | 108% (inactive) |
| CN(C)c1cccc2c(S(=O)(=O)Nc3cccc(-c4csc(NC(=O)CCCCCN5CCN(CCO)CC5)n4)c3)cccc12 | 92.4% (inactive) |
| CN(C)CCCOc1ccc(C(=C(c2ccccc2)C2CCCC2)c2ccc(OCCCN(C)C)cc2)cc1 | -89.4% (active) |
| O=C1/C(=C/C=C/c2ccco2)SC(=S)N1Cc1ccccc1 | 95.1% (inactive) |
| CC(C)(C)Nc1nc2c(OCCc3ccccc3)cccn2c1-c1cccc(Oc2ccccc2)c1 | 31.2% (inactive) |
| CCN(CC)S(=O)(=O)c1ccc(-c2nc(C(Cl)Cl)nc3cc(-c4ccc(F)cc4)nn23)cc1 | 45.2% (inactive) |
| Oc1ccc(-c2nc3ccc(/C(=N\N=C\c4ccc(Cl)cc4)c4ccccc4)cc3[nH]2)cc1 | 58.1% (inactive) |
| CN1CCN(c2ccc(Nc3nc(NCCCNS(=O)(=O)c4ccccc4)c4sccc4n3)cc2)CC1 | 56.5% (inactive) |
| CCOC(=O)c1c(NC(=O)c2cccc(C(F)(F)F)c2)sc2c1CCC(=O)C2 | 0.236% (active) |
| CCCCCCNC(=O)Oc1ccc(/C(=C(/C)c2ccc(Cl)cc2)c2ccc(OCCN3CCCCCC3)cc2)cc1 | 61% (inactive) |
| Cn1cc(-c2cc3ncnc(Nc4ccc(NC(=O)Nc5cc(C(C)(C)C)on5)cc4)c3s2)cn1 | 41% (inactive) |
| COc1cc(C(=O)c2cc(C(C)=O)c3c(C)cccn23)cc(OC)c1OC | 90.8% (inactive) |
| C#C[C@]1(O)CC[C@H]2[C@@H]3CC=C4c5sc(Nc6ccc(C)cn6)nc5CC[C@]4(C)[C@H]3CC[C@@]21C | 42.8% (inactive) |
| N#CC1=C2NCCCNc3oc(nc3C#N)Cc3ccccc3CC(=N1)O2 | 94.5% (inactive) |
| COc1cc(OC)cc(-c2cc(-c3c[nH]c4ccccc34)nc(-c3c[nH]c4ccccc34)c2C#N)c1 | 102% (inactive) |
| CC(Nc1ncnc2ccc(-c3cnc(N)nc3)cc12)c1ccccc1 (stereo not given) | 39.7% (inactive) |
| O=S(=O)(NCCCNc1nccc(-c2[nH]c(-c3ccccc3)nc2-c2ccc(F)c(O)c2)n1)c1cccc(F)c1 | 108% (inactive) |
| CCOC(=O)c1cccc(NC2=C(Cl)C(=O)C(C)=C(C)C2=O)c1 | -4.17% (active) |
| Oc1[nH]c2ccc(Cl)cc2c1N=Nc1nc(N=Nc2c(O)[nH]c3ccc(Cl)cc23)nc(N2CCCCC2)n1 | 42.2% (inactive) |
| CC(=O)OC[C@]12CC[C@@H](C(=O)/C=C/c3cccnc3)[C@@H]1[C@H]1CC[C@@H]3[C@@]4(C)CC[C@H](OC(C)=O)C(C)(C)[C@@H]4CC[C@@]3(C)[C@]1(C)CC2 | 21.9% (inactive) |
